Experimental data taken from PubChem BioAssay AID488847 (NMMLSC, 2010).
Hit rate of the full screen: of about 330,000 compounds, about 1,900 (0.58%) were called active. The list comes from a sample in which actives are over-represented; it also holds similar structures and randomly drawn compounds. A number with no mark means an inactive call.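 How the source made its calls: active means inhibition of aptamer binding above 40%, roughly 3 SD of noise, on plates passing a quality check; inactive means the rest.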

target: Beta-adrenergic receptor kinase 1 (Homo sapiens) (UniProt P25098); test: compounds blocking aptamer binding on GRK2 – biochemical, human GRK2, bead flow cytometry, HTS, primary screen (AID 488847); details: FAM-aptamer displacement from GRK2, at 10 µM, active compounds read high;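 further: median bead fluorescence of bound FAM aptamer so fluorescent compounds give negative values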
Sequence (P25098 whole entry, looked up): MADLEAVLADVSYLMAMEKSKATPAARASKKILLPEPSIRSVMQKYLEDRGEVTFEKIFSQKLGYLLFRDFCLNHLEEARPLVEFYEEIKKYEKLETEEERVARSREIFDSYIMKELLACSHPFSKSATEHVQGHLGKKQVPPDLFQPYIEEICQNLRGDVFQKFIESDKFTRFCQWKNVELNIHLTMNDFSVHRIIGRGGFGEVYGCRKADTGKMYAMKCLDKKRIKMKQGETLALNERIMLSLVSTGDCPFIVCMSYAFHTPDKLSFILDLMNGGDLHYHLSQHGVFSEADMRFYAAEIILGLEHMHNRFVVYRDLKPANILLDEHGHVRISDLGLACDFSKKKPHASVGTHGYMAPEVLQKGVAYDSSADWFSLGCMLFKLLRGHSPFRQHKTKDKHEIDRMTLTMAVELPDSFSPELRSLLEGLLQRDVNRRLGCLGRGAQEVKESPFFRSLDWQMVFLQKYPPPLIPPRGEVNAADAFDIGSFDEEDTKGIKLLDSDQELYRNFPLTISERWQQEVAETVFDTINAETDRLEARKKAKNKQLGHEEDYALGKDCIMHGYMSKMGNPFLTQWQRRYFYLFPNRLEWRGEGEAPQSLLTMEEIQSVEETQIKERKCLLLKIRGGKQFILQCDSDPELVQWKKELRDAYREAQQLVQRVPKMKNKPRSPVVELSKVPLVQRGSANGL

Structure (SMILES) | inhibition of aptamer binding
O=C1NC(=O)N(Cc2ccco2)C(=O)/C1=C\c1ccc(-c2ccc(F)cc2)o1 | 15%
O=C1NC(=O)N(Cc2ccco2)C(=O)/C1=C\c1cccn1CCOc1ccccc1 | 5%
Cc1cc(C=C2C(=O)NC(=O)NC2=O)c(C)n1-c1ccncc1 | 2%
COc1ccc(N2C(=O)/C(=C/c3ccco3)C(=O)NC2=S)cc1 | 96% (active)
CC[N+]1(C)CCCC(OC(=O)C(O)(c2ccccc2)c2ccccc2)C1 (stereo not given) | 0%
COc1ccc(Br)cc1CNCCc1cccc(Cl)c1 | 0%
Cc1ccc(-n2c(C)cc(/C=C3\C(=O)NC(=O)N(C)C3=O)c2C)cc1C | 3%
Cc1c(C(=O)O)cccc1-n1c(C)cc(/C=C2\C(=O)NC(=O)N(c3ccc4c(c3)OCO4)C2=O)c1C | 75% (active)
O=C1NC(=O)C(C/C=C/c2ccccc2)C(=O)N1 | 1%
CN(C)CC1CCCCC1OC(=O)c1ccc(Cl)c(Cl)c1 (stereo not given) | 0%
